Measurements taken from PubChem BioAssay (NCATS).
Results filed as inconclusive are left out. Calls of active or inactive are those of the source. Unless noted, calls come from the whole dose curve; as a rule, active = well fitted curve in the direction sought with a large enough effect; inconclusive = small, poorly fitted or top-dose-only effect, or another doubt; inactive = no such curve, though single readings can be large; an effect the other way counts as inactive or inconclusive.

Tests used:
[1] = target: Lysosomal acid glucosylceramidase (Homo sapiens) (UniProt P04062); assay: Glucocerebrosidase-p2 (AID 348; in the data active = potency below about 10 µM; note: potency is the fitted concentration of half-maximal effect); conditions: purified GBA, blue fluorogenic substrate, 40 min
Sequence of Lysosomal acid glucosylceramidase (Homo sapiens) (P04062 whole entry, looked up): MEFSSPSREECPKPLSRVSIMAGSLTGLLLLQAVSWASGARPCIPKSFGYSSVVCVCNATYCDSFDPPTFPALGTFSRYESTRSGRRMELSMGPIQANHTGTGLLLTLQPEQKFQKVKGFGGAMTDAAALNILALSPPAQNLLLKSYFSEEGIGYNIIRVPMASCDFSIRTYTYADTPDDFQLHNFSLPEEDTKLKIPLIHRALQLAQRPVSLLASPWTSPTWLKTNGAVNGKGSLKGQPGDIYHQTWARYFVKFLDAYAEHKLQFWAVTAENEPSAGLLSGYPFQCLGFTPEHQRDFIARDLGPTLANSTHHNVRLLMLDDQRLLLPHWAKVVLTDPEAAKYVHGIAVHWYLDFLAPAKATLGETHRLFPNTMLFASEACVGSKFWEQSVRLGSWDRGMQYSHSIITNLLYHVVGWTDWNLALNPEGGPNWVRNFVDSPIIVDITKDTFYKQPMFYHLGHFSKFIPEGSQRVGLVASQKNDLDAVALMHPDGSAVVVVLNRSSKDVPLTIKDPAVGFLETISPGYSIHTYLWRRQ
Summary of the method: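 Compounds titrated from 0.6 nM upwards against 0.2 nM enzyme in pH 5.9 citric acid/KH2PO4, taurocholate, tween-20; blue fluorogenic substrate 80 uM, 40 min room temperature, stopped and read Ex 365/Em 440 for AC50.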

[2] = AP1 Signaling Pathway (AID 357; active = well fitted curve in either direction with a large enough effect, not every such curve was filed as active;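 note: ME-180 reporter cells stimulated with EGF at its EC50 level; % is set by controls: 0 for no effect and ±100 for the full control effect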); conditions: ME-180 AP-1-bla reporter, EGF-induced, beta-lactamase ratio, 5 h; at 7.69 µM (top of the series) unless noted
Summary of the method: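 Modulation of EGF-driven AP-1 transcription was assessed with a beta-lactamase reporter in ME-180 cells. Compound and EC50 EGF were co-incubated 5 hours at 37 °C before 2.5-hour CCF4 loading at room temperature and dual-emission reading.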

[3] = target: Cytochrome P450 1A2 (Homo sapiens) (UniProt P05177); assay: p450-cyp1a2 (AID 410; calls by dose curve; note: potency is the fitted concentration of half-maximal effect;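 for activity change, negative = inhibition: -100% = full effect of reference inhibitor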); conditions: recombinant CYP1A2, luciferin-ME demethylation, luminescence; series mostly up to 57 µM
Sequence of Cytochrome P450 1A2 (Homo sapiens) (P05177 whole entry, looked up): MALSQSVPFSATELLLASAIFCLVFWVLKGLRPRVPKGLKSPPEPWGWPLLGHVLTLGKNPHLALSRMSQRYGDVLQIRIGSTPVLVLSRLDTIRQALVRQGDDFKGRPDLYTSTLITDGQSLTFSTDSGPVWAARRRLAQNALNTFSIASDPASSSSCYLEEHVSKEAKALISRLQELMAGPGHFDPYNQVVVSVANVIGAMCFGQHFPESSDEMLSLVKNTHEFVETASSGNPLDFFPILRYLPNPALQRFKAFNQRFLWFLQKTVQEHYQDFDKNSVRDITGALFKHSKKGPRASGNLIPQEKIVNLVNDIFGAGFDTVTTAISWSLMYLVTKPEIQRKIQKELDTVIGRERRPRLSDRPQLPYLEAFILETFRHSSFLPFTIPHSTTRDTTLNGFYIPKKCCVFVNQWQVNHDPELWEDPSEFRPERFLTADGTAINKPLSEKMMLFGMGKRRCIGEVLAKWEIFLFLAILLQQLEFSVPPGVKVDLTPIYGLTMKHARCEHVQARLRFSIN
Summary of the method: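 Inhibition was calculated relative to 57 uM furafylline (full inhibition). The reaction used human CYP1A2 at 20nM with Luciferin-ME at its Km, 100uM, driven by an NADPH-regenerating system for 60 min at room temperature.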

[4] = NFAT Signaling Pathway (AID 444; active = well fitted curve in either direction with a large enough effect, not every such curve was filed as active;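 note: carbachol stimulus at about its EC50 of 1 µM final; % is set by controls: 0 for no effect and ±100 for the full control effect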); conditions: Jurkat NFAT-bla M1, carbachol, beta-lactamase ratio, 5 h; at 7.69 µM (top of the series) unless noted
Summary of the method: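 Jurkat cells carrying an NFAT-driven β-lactamase reporter and co-transfected muscarinic M1 receptor were treated with compound plus carbachol (1 uM final, an EC50 level) for 5 h at 37 °C. CCF4 loading followed for 1 h at RT; 460/530 nm ratio gave %activity.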

[5] = Stat Signaling Pathway (AID 446; active = well fitted curve in either direction with a large enough effect, not every such curve was filed as active;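 note: ME-180 cervical cancer cells given 40 pM IL-6 alongside compound; SIE-controlled beta-lactamase reporter measured as 460/530 nm FRET emission ratio; % is set by controls: 0 for no effect and ±100 for the full control effect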); conditions: ME-180 SIE beta-lactamase reporter, IL-6 stimulated, 5 h; at 7.69 µM (top of the series) unless noted
Summary of the method: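 ME-180 SIE-bla cells; overnight plating; cpd + IL-6 40 pM, 5 h, 37 C; LiveBLAzer 2.5 h RT; 460/530 nm emission ratio. Normalized to 300 pM IL-6 and 125 nM JAK inhibitor controls.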

[6] = target: Glucocorticoid receptor (Homo sapiens) (UniProt P04150); assay: GR-GFP Redistribution (AID 450;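 active = compounds whose dose series gives a full or clear partial fitted curve of increased nuclear translocation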; note: potency is the fitted concentration of half-maximal effect); conditions: U2OS GR-GFP nuclear translocation, laser cytometry, 2 h
Sequence of Glucocorticoid receptor (Homo sapiens) (P04150 whole entry, looked up, the tested form may be a part): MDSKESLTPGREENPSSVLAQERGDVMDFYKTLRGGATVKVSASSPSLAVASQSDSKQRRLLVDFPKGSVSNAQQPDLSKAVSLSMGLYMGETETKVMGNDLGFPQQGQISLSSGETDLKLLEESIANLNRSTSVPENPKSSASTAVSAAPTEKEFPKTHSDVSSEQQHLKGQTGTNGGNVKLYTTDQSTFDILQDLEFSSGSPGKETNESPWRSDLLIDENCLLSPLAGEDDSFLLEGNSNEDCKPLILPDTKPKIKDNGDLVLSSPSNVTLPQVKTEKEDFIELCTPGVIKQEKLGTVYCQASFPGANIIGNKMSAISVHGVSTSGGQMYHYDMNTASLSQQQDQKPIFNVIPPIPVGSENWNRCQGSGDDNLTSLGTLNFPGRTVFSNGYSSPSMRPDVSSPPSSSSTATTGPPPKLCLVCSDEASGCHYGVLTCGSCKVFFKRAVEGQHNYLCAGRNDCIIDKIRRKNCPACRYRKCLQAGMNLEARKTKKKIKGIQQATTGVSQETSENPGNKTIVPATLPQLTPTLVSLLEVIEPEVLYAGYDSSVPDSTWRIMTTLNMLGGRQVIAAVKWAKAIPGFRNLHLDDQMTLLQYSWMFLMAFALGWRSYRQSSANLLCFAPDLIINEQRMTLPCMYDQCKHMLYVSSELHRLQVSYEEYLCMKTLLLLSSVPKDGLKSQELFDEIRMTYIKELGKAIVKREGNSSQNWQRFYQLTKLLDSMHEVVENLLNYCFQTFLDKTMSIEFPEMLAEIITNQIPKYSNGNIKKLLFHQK

[7] = target: Glucocorticoid receptor (Homo sapiens) (UniProt P04150); assay: GR-EFC Redistribution (AID 451; calls by dose curve; note: potency is the fitted concentration of half-maximal effect); conditions: CHO-K1 GR-EFC translocation, beta-gal luminescence, 2 h
Summary of the method: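 CHO-K1 cells stably expressing nuclear-localized β-gal enzyme acceptor and GR fused C-terminally to the enzyme donor fragment; ligand-driven nuclear translocation restores β-gal by complementation. Compounds titrated up to 46 uM final, 2 h at 37 °C; luminescence read.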

[8] = target: Mitogen-activated protein kinase 10 (Mus musculus) (UniProt Q61831); assay: JNK3 AlphaScreen Assay (AID 530; active = well fitted curve in either direction with a large enough effect, not every such curve was filed as active;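 note: kinase came from lysate of stimulated human HepG2 cells; signal reports phosphorylation of biotinylated GST-cJun 1-79 at Ser73 with 10 µM ATP; % is set by controls: 0 for no effect and ±100 for the full control effect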); conditions: JNK3 lysate, c-Jun phosphorylation; series mostly up to 57.1 µM
Summary of the method: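 JNK3 came from HepG2 lysates pre-activated with IL-1beta and TNF-alpha and phosphorylated biotinylated GST-cJun (1-79) at 10 uM ATP, pH 7.6, room temperature. Compounds were titrated. AlphaScreen signal used anti-phospho-cJun (Ser73) antibody.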

[9] = target: 3',5'-cyclic-AMP phosphodiesterase 4B (Homo sapiens) (UniProt Q07343); assay: qHTS Assay for Inhibitors of PDE-IV (AID 607; active = well fitted activation curve with a large enough effect in the main read-out, with a control signal flat, not every such curve was filed as active; note: % of control where 0% means no effect); conditions: HEK293 ACTOne CNG channel cells, membrane potential fluorescence; series mostly up to 22.9 µM
Sequence of 3',5'-cyclic-AMP phosphodiesterase 4B (Homo sapiens) (Q07343 whole entry, looked up): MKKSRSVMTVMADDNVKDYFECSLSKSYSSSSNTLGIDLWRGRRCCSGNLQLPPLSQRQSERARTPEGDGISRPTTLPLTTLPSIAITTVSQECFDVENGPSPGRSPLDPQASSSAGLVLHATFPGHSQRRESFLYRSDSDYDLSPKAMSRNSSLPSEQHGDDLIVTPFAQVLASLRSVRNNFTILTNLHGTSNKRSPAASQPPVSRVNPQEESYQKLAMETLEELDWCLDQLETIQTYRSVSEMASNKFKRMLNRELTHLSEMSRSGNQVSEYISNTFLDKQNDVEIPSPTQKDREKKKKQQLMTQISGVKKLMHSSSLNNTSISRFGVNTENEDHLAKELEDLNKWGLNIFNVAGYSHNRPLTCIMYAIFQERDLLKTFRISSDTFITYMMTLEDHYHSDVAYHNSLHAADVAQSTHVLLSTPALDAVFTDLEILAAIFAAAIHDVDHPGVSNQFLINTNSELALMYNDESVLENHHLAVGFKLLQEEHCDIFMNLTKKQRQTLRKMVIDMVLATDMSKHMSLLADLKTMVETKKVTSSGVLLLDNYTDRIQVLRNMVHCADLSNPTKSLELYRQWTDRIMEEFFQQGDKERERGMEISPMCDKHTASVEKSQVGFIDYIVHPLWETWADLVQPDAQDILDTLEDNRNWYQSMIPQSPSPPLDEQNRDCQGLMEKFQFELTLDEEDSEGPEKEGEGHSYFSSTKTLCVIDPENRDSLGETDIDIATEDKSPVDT
Summary of the method: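 ACTOne HEK293 cells carry a modified cAMP-gated CNG channel and express endogenous PDE4; plated 1000 cells/well, compounds up to 22.9 uM final. Membrane-potential dye fluorescence (ex 535/em 590) was read; parental cells received 10 uM forskolin + 100 uM RO 20-1724.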

[10] = target: Cytochrome P450 3A4 (Homo sapiens) (UniProt P08684); assay: qHTS Assay for Activators of Cytochrome P450 3A4 (AID 885); conditions: recombinant CYP3A4, Luciferin-PPXE luminescence, 60 min; series mostly up to 57.1 µM; note: nearly all actives have a fitted effect of over 65% in size
Sequence of Cytochrome P450 3A4 (Homo sapiens) (P08684 whole entry, looked up): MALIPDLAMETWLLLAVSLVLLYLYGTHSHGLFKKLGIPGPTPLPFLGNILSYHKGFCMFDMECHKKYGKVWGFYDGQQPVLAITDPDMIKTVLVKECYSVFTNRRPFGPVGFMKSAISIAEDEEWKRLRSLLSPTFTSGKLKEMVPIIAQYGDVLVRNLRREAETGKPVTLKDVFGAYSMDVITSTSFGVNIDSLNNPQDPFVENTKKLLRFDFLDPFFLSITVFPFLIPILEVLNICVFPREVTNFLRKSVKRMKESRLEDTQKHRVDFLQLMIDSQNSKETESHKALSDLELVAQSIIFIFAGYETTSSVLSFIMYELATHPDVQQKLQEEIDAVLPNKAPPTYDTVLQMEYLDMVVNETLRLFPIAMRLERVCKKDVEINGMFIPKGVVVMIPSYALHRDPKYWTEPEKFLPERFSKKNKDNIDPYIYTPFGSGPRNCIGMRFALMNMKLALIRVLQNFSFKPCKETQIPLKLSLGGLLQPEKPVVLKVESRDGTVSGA
Summary of the method: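 20nM CYP3A4 + 25uM Luciferin-PPXE (=KM), 200mM KPO4; cpd 10 min RT; NADPH regen, 60 min RT; stop w/ detection buffer, 20 min; luminescence. Normalized to 57 uM ketoconazole.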

[11] = qHTS Assay for Lipid Storage Modulators (AID 1519; calls by dose curve); conditions: Drosophila S3 cells, BODIPY lipid droplet/cell ratio, laser cytometry, cells loaded with oleic acid; for activity change, negative = inhibition: at 57.5 µM (top of the series)
Summary of the method: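 Cells seeded at 5,000 per well were treated with compounds over a concentration series and loaded with oleic acid (400 uM, as added). Lipid droplet fluorescence (488 nm excitation, 500-530 nm channel) was read by laser-scanning cytometry and normalized to 20 uM Triacsin C.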

[12] = target: Dual specificity protein kinase CLK4 (Homo sapiens) (UniProt Q9HAZ1); assay: qHTS Assay for Inhibitors of CDC-like Kinase 4 (Kinase-Glo Assay) (AID 1770); conditions: recombinant Clk4, Kinase-Glo ATP depletion luminescence; series mostly up to 66.7 µM; note: % is set by controls: 0 for no effect and ±100 for the full control effect; nearly all actives have a fitted effect of over 65% in size
Sequence of Dual specificity protein kinase CLK4 (Homo sapiens) (Q9HAZ1 whole entry, looked up): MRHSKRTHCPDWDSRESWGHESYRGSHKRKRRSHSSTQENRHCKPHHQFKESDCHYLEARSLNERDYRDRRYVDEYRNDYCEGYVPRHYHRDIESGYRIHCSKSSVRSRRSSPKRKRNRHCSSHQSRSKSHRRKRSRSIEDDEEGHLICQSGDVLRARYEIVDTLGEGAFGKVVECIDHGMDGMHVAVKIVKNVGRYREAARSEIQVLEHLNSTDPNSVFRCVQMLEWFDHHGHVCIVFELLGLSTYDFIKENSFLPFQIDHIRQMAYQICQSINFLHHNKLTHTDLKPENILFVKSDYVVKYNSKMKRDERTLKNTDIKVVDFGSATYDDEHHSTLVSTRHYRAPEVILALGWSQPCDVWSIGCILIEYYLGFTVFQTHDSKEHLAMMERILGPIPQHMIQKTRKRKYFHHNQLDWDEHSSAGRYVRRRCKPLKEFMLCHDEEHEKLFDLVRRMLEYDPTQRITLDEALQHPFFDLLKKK
Summary of the method: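 Substrate mix (RS peptide 100 uM, ATP 1 uM) dispensed, compound pinned in, then Clk4 added to 25 nM final. Incubated 4.5 h at RT; Kinase-Glo reagent added, luminescence read after 5 min.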

[13] = target: Dual specificity protein kinase CLK4 (Homo sapiens) (UniProt Q9HAZ1); assay: qHTS Assay for Inhibitors of CDC-like Kinase 4 (ADP-Glo Assay) (AID 1771); conditions: recombinant CLK4, ADP-Glo luminescence; series mostly up to 80 µM; note: % is set by controls: 0 for no effect and ±100 for the full control effect; nearly all actives have a fitted effect of over 70% in size
Summary of the method: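 Kinase reaction: Clk4 at 25 nM, RS repeat peptide substrate at 100 uM, ATP at 1 uM, 1 hr, room temperature. Product ADP detected as luciferase signal via ADP-Glo.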

[14] = target: Dual specificity protein kinase CLK4 (Homo sapiens) (UniProt Q9HAZ1); assay: qHTS Assay for Inhibitors of CDC-like Kinase 4 (ADP-FP Assay) (AID 1795); conditions: Transcreener ADP fluorescence polarization; series mostly up to 50 µM;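 note: recombinant human CLK4 phosphorylating RS repeat peptide at 1 µM ATP; % is set by controls: 0 for no effect and ±100 for the full control effect; nearly all actives have a fitted effect of over 60% in size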
Summary of the method: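 Clk4 6.25 nM; RS peptide 100 uM; ATP 1 uM; 25 mM Tris pH 7.5, 10 mM MgCl2; 1 h reaction. ADP detected via antibody/orange tracer FP displacement; TG003 positive control.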

[15] = target: Ubiquitin carboxyl-terminal hydrolase 1 (Homo sapiens) (UniProt O94782); assay: Inhibitors of USP1/UAF1: Pilot qHTS (AID 504865); conditions: purified USP1/UAF1, Ub-rhodamine cleavage fluorescence; series mostly up to 54.9 µM;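 note: rhodamine fluorescence freed from ubiquitin-rhodamine substrate followed over time; top concentration of the series differs between compounds; % is set by controls: 0 for no effect and ±100 for the full control effect; nearly all actives have a fitted effect of over 35% in size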
Sequence of Ubiquitin carboxyl-terminal hydrolase 1 (Homo sapiens) (O94782 whole entry, looked up): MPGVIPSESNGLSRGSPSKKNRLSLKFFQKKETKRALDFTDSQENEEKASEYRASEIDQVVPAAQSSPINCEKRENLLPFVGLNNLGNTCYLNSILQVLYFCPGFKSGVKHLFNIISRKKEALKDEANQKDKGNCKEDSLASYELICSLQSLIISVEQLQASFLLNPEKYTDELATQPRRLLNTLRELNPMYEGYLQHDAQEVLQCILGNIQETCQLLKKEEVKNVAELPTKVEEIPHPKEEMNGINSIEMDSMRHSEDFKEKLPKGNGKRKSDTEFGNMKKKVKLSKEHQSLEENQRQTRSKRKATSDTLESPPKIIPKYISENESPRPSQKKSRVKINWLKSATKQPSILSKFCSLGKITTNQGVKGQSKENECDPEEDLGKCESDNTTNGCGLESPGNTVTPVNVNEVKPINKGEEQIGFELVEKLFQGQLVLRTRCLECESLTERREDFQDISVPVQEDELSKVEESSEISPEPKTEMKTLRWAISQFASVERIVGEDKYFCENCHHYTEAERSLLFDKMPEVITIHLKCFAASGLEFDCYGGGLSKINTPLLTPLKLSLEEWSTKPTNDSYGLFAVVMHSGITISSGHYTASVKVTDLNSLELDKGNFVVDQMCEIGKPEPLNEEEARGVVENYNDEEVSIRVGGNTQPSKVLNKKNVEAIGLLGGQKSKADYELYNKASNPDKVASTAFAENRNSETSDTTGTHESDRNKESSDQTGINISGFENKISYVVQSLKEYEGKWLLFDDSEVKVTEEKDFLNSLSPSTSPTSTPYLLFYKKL
Summary of the method: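 In 50mM HEPES pH 7.8 containing 0.5mM EDTA, 1mM TCEP, 0.1 mg/ml BSA and 0.01% Tween-20, 1nM USP1/UAF1 is exposed to compound for 15 min, then Ub-Rho (150nM final) is added and fluorescence is read over time.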

[16] = Primary qHTS for small molecule stabilizers of the endoplasmic reticulum resident proteome: Secreted ER Calcium Modulated Protein (SERCaMP) assay (AID 1508630); conditions: SH-SY5Y GLuc-SERCaMP (Gaussia luciferase released on ER calcium loss) secretion, thapsigargin, luminescence; series mostly up to 38.4 µM; note: % is set by controls: 0 for no effect and ±100 for the full control effect
Summary of the method: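 GLuc-SERCaMP-expressing SH-SY5Y cells, pretreated 16 h with compound, are challenged with thapsigargin to empty ER calcium stores; after 4 h, coelenterazine is added directly to the medium and luminescence is imaged.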

[17] = qHTS Assay for Identification of Small Molecule Agonists for Hypoxia Response Element Signaling Pathway (AID 914; active = well fitted activation curve with a large enough effect in the signal ratio, with a control signal flat, not every such curve was filed as active; the % refers to the signal ratio; note: % of control where 0% means no effect); conditions: ME-180 (cervical carcinoma) HRE-bla reporter, beta-lactamase ratio, CoCl2, 17 h; activation: stronger effect = higher value
Summary of the method: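 Positive modulation of EC50 CoCl2-induced hypoxia response element signaling is measured in ME-180 cells with a beta-lactamase reporter. Compounds are titrated, incubation runs 17 hours, and %Activity derives from the blue/green ratio.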

[18] = target: Cytochrome P450 3A4 (Homo sapiens) (UniProt P08684); assay: qHTS Assay for Inhibitors and Substrates of Cytochrome P450 3A4 (AID 884); conditions: recombinant CYP3A4, Luciferin-PPXE luminescence; series mostly up to 57.1 µM; note: nearly all actives have a fitted effect of over 50% in size; note: potency is the fitted concentration of half-maximal effect
Summary of the method: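 20 nM human CYP3A4 with 25 uM Luciferin-PPXE (at KM) in 200 mM KPO4, preincubated 10 min with compound; NADPH regeneration started a 60 min RT reaction. Luciferin detected by luminescence, normalized to 57 uM ketoconazole as full inhibition.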

[19] = target: Cytochrome P450 2D6 (Homo sapiens) (UniProt P10635); assay: qHTS Assay for Inhibitors and Substrates of Cytochrome P450 2D6 (AID 891); conditions: recombinant CYP2D6, luciferin-ME EGE luminescence; series mostly up to 57.1 µM; note: potency is the fitted concentration of half-maximal effect; nearly all actives have a fitted effect of over 60% in size
Sequence of Cytochrome P450 2D6 (Homo sapiens) (P10635 whole entry, looked up): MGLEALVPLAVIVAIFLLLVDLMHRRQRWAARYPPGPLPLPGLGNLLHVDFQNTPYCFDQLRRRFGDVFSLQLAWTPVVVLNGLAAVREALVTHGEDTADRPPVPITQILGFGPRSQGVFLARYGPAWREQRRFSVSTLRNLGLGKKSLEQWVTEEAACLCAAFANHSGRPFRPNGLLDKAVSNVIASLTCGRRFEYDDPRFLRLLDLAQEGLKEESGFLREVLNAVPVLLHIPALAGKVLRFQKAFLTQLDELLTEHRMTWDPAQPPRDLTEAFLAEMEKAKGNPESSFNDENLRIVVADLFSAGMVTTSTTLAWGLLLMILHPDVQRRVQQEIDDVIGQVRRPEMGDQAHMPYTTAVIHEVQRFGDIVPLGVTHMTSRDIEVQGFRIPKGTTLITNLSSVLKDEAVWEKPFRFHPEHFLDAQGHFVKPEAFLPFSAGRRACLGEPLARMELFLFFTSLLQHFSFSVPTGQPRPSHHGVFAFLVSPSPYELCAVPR
Summary of the method: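 Human CYP2D6 (5 nM) with 30 uM Luciferin-ME EGE (at Km) in 100 mM KPO4, compound preincubated 10 min, then NADPH regeneration system for 60 min at room temperature. Luciferin read by luminescence; normalized to 1.43 uM quinidine.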

[20] = measured here: cell count channel max response
[21] = measured here: lipid channel max response

N#CCCn1c(=O)c(-c2cccc(C#N)c2)nc2cnc(N3CCOCC3)nc21
7.79%: max response [11, 21]
inactive: Potency [1] > 11.4 µM | activity change, negative = inhibition [2] 2.97% | activity change, negative = inhibition [4] 6.22% | activity, negative = inhibition [5] 11.4% | Potency [6] > 9.22 µM | Potency [7] > 46 µM | outcome [8] | Potency [9] | Potency [10] | activity change, negative = inhibition [11] -2% | Potency [12] | Potency [13] | Potency [14] | Potency [15] | Potency [16]
13.8%: max response [11, 20]
active: Potency [3] 15.8 µM

CN1CCN(c2ncc3nc(CCc4ccccc4)c(=O)n(C4CC4)c3n2)CC1
active: Potency [3] 12.6 µM
15.9%: max response [11, 20]
14.9%: max response [11, 21]
inactive: Potency [1] > 11.4 µM | activity change, negative = inhibition [2] 10.3% | activity change, negative = inhibition [4] 15.1% | activity, negative = inhibition [5] -7.8% | Potency [6] > 9.22 µM | Potency [7] > 46 µM | outcome [8] | Potency [9] | Potency [10] | activation [17] -5.15% | activity change, negative = inhibition [11] 1.8% | Potency [12] | Potency [13] | Potency [14] | Potency [15] | Potency [16]

N#Cc1cccc(-c2nc3cnc(Oc4cccc(Cl)c4)nc3n(C3CC3)c2=O)c1
8.29%: max response [11, 21]
11%: max response [11, 20]
active: Potency [3] 2.51 µM
inactive: Potency [1] > 11.4 µM | activity change, negative = inhibition [2] -1.53% | activity change, negative = inhibition [4] 12.5% | activity, negative = inhibition [5] -10.1% | Potency [6] > 9.22 µM | Potency [7] > 46 µM | outcome [8] | Potency [9] | Potency [18] | activity change, negative = inhibition [11] -3.65% | Potency [12] | Potency [13] | Potency [14] | Potency [15] | Potency [16]

Cc1noc(C)c1-c1cncnc1N(C)Cc1ccco1
13.2%: max response [11, 21]
active: Potency [18] 3.16 µM
11.5%: max response [11, 20]
inactive: Potency [1] > 11.4 µM | activity change, negative = inhibition [2] 1.41% | Potency [3] | activity change, negative = inhibition [4] -7.22% | activity, negative = inhibition [5] -0.77% | Potency [6] > 46 µM | Potency [7] > 46 µM | outcome [8] | Potency [9] | Potency [10] | activity change, negative = inhibition [11] 4.24% | Potency [12] | Potency [13] | Potency [14] | Potency [15] | Potency [16]

CNc1ccnc(-c2ccccc2OC)n1
active: Potency [3] 5.01 µM | Potency [19] 5.01 µM
26.2%: max response [11, 21]
inactive: Potency [1] > 11.4 µM | activity change, negative = inhibition [2] 4.71% | activity change, negative = inhibition [4] 8.86% | activity, negative = inhibition [5] 16.8% | Potency [6] > 46 µM | Potency [7] > 46 µM | outcome [8] | Potency [9] | Potency [10] | activation [17] 7.18% | activity change, negative = inhibition [11] 6.44% | Potency [12] | Potency [13] | Potency [14] | Potency [15] | Potency [16]
21.3%: max response [11, 20]
